Assay [1] in a line: Nuclear factor erythroid 2-related factor 2/antioxidant responsive element (Nrf2/ARE) small molecule agonists: qHTS cell viability counter screen in human keratinocytes (AID 1919968; active = well fitted curve in the direction sought with a large enough effect in the repeat runs; an effect the other way counts as inactive or inconclusive; also: nearly all actives have a fitted effect of over 55% in size). Summed up:
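Viability counter-screen: KeratinoSens reporter cells, DMSO-delivered compounds, 23 h at 37 C, CellTiter-Fluor fluorescence.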

Assay [2] can be described thus: Nuclear factor erythroid 2-related factor 2/antioxidant responsive element (Nrf2/ARE) small molecule agonists: luciferase reporter gene qHTS assay in human keratinocytes (AID 1919969). Also: nearly all actives have a fitted effect of over 35% in size.
Assay [3] has as its target Gonadotropin-releasing hormone receptor (Homo sapiens) (UniProt P30968). As to the kind of experiment: Human gonadotropin-releasing hormone receptor (GnRHR) small molecule agonists, calcium flux assay in GnRHR-HEK293 cells (AID 1920063). Also: nearly all actives have a fitted effect of over 35% in size. Summed up: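 Tox21-format agonist screen using human GnRHR-expressing HEK293 cells and a fluorescent calcium dye; kinetic 3-min fluorescence reading after compound addition, 15-point concentration series run in triplicate.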

The target in assay [4] is KiSS-1 receptor (Homo sapiens) (UniProt Q969F8). Nature of the assay: Human kisspeptin (KISS1R) small molecule agonists, calcium flux assay in KISS1R-HEK293 cells (AID 1920064; active = well fitted curve in the direction sought with a large enough effect in the repeat runs; an effect the other way counts as inactive or inconclusive). The method in brief:
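Intracellular calcium mobilization in KISS1R-HEK293 cells was recorded by fluorescence (Ex/Em 480/540) for 3 min following compound addition to cells pre-loaded 1 h with calcium dye.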

Assay [5] can be described thus: G protein-coupled receptor (GPCR) small molecule agonists, calcium flux assay: HEK293 wild type cell line counter screen (AID 1920065). Summed up: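 In this agonist-mode screen, ATP is the positive control and DMSO the vehicle. Cells grow 18 h before a 1 h dye incubation at 37 C; signal is taken at Ex/Em 480/540 over 3 min.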
Assay [6] is described as follows: p53 small molecule agonists, cell-based qHTS assay with human liver microsomes (AID 1963577).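 Also: p53 response element beta-lactamase reporter cells with liver microsomes plus NADPH.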 The method in brief:
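With metabolic activation: human liver microsomes (0.5 mg/mL final) plus NADPH (0.5 mg/mL final) added alongside compounds to p53RE-bla cells; 16 h 37 C exposure; beta-lactamase read by LiveBLAzer fluorescence.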

Assay [7] can be described thus: p53 small molecule agonists, cell-based qHTS assay with rat liver microsomes (AID 1963578). The method in brief:
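Metabolic activation by rat liver microsomes and NADPH, each 0.5 mg/mL final, added right after compounds to p53RE-bla reporter cells (4,000/well, plated 5 h earlier). 16 h at 37 C, then LiveBLAzer substrate for 2 h at room temperature in the dark; fluorescence read-out.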

Assay [8] is described as follows: p53 small molecule agonists, cell-based qHTS assay with human liver microsomes: qHTS cell viability counter screen (AID 1963579). Also: nearly all actives have a fitted effect of over 45% in size. The method in brief: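 Metabolic activation used human liver microsomes and NADPH, both 0.5 mg/mL final, over 16 hours at 37 C on p53RE-bla cells (4,000/well). Cytotoxicity measured by CellTiter-Glo luminescence, 30 min at room temperature.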

Assay [9] is described as follows: p53 small molecule agonists, cell-based qHTS assay with rat liver microsomes: qHTS cell viability counter screen (AID 1963580). Also: nearly all actives have a fitted effect of over 45% in size. Summed up: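 p53RE-bla HCT-116 cells (4,000/well) rested 5 h at 37 C, then given Tox21 compounds in DMSO with rat liver microsomes (0.5 mg/mL final) plus NADPH (0.5 mg/mL final) for 16 h at 37 C. Viability read by CellTiter-Glo luminescence after 30 min at room temperature.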

Assay [10] in a line: p53 small molecule agonists, cell-based qHTS assay: qHTS cell viability counter screen (AID 1963581). Also: nearly all actives have a fitted effect of over 45% in size. The method in brief: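 Compounds are pinned onto HCT-116 p53RE-bla cells and left 16 h at 37 C. Following the reporter FRET read, ATP is quantified by CellTiter-Glo luminescence after 30 min at room temperature.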
A short description of assay [11]: p53 small molecule agonists, cell-based qHTS assay (AID 1963582; active = well fitted activation curve with a large enough effect in the signal ratio in the repeat runs, not every such curve was filed as active; the % refers to the signal ratio). Summed up:
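Agonist activity was scored from beta-lactamase FRET fluorescence in p53RE-bla cells treated 16 h at 37 C with compounds in DMSO, substrate incubation being 2 h at room temperature.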

Assay [12] concerns the target 5-hydroxytryptamine receptor 2A (Homo sapiens) (UniProt P28223). Nature of the assay: 5-hydroxytryptamine receptor 2A (HTR2A) small molecule antagonists, cell-based qHTS assay (AID 1963586). Also: nearly all actives have a fitted effect of over 45% in size. Also: potency is read from the fitted curve at half-maximal effect. The method in brief:
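Antagonist-mode intracellular calcium assay: DOI (4 nM) added after 5 min compound pre-incubation at room temperature to dye-loaded HTR2A-CHO cells. Fluorescence followed for 3 min, sampled every second.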

Assay [13] has the same target. As to the kind of experiment: 5-hydroxytryptamine receptor 2A (HTR2A) small molecule agonists, cell-based qHTS assay (AID 1963587). Also: nearly all actives have a fitted effect of over 30% in size. Summed up:
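HTR2A-CHO cells, plated 18 h at 37 C/5% CO2, dye-loaded 1 h at 37 C; compounds in DMSO added by pin tool (agonist mode). Intracellular calcium flux read as kinetic fluorescence on FDSS over 2 min at 1 s intervals.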

Assay [14] concerns the target Muscarinic acetylcholine receptor M1 (Homo sapiens) (UniProt P11229). As to the kind of experiment: Cholinergic receptor muscarinic 1 (CHRM1) small molecule antagonists, cell-based qHTS assay (AID 1963588). Also: nearly all actives have a fitted effect of over 40% in size. The method in brief: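 CHRM1-CHO calcium-flux assay, antagonist mode. Cells were seeded 18 h, dye-loaded 1 h at 37 C and given compound for 5 min at RT, then acetylcholine was added at 50nM. FDSS fluorescence was read 3 min; 15 concentrations, three runs.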

Assay [15] shares this target. As to the kind of experiment: Cholinergic receptor muscarinic 1 (CHRM1) small molecule agonists, cell-based qHTS assay (AID 1963589). Also: nearly all actives have a fitted effect of over 35% in size. The method in brief:
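Stable CHRM1-CHO cells (human receptor) were incubated 18 h, dye-loaded for 1 h at 37 C and exposed to test compounds for agonist activity, with calcium-dependent fluorescence followed kinetically.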

Assay [16] is described as follows: cAMP Responsive Elements (CRE) small molecule agonists, cell-based qHTS assay (AID 1963590). Summed up: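 FRET-based beta-lactamase readout (LiveBLAzer B/G, 2 h RT) quantified CRE activation in HEK 293T CRE-bla cells after 3 h treatment with DMSO-dissolved compounds.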
Assay [17] in a line: cAMP Responsive Elements (CRE) small molecule antagonists, cell-based qHTS assay (AID 1963591; active = well fitted inhibition curve with a large enough effect in the signal ratio in the repeat runs, not every such curve was filed as active; the % refers to the signal ratio). The method in brief: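 qHTS in CRE-bla HEK 293T cells: compound in DMSO, then 0.25 uM NKH477 (final), 3 h at 37 °C/5% CO2; beta-lactamase FRET read-out after 2 h substrate incubation.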
Assay [18] concerns the target Beta-2 adrenergic receptor (Homo sapiens) (UniProt P07550). As to the kind of experiment: Adrenergic beta2 receptor (ADRB2) small molecule antagonists, cell-based qHTS assay (AID 1963592). Also: series mostly up to about 92 µM; nearly all actives have a fitted effect of over 50% in size. The method in brief:
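Cells (CHO, stable ADRB2 overexpression) incubated 18-20hr at 37C; compounds added from DMSO; agonist mix (1nM isoproterenol, 100uM IBMX, 25uM Ro-20-1724) added; 0.5hr RT; d2-cAMP and anti-cAMP-cryptate added; 1hr RT; 665/615 nm read.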

Assay [19] addresses D(2) dopamine receptor (Homo sapiens) (UniProt P14416). Nature of the assay: Dopamine D2 receptor (DRD2) small molecule agonists, cell-based qHTS assay (AID 1963594). Also: nearly all actives have a fitted effect of over 35% in size. The method in brief:
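HEK293 cells stably expressing DRD2 were cultured 24 h at 37 C, then given Ro20-1724 (0.1 mM final) and compounds for 10 min at room temperature. NKH477 (200nM) was then added for 30 min. cAMP was read by HTRF.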

Assay [20] has the same target. Nature of the assay: Dopamine D2 receptor (DRD2) small molecule antagonists, cell-based qHTS assay (AID 1963595; active = well fitted inhibition curve with a large enough effect in the signal ratio in the repeat runs, with a control signal flat; the % refers to the signal ratio). Summed up: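 HTRF cAMP read-out at 665 and 620 nm emission (340 nm excitation). Antagonist mode: compounds were tested against 12 nM quinpirole in DRD2-HEK293 cells, with 200 nM NKH477 raising cAMP and 0.1 mM Ro20-1724 blocking its breakdown.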

Values joined by “and” are separate entries in the source; they are usually repeats but may differ in a detail not shown here. Equal values may be shown once. Inconclusive results are not listed. Some structures have more than one record in an assay (separate samples or runs), and their calls can disagree. Active and inactive are the calls of the source. Unless noted, calls follow the shape of the full dose curve.

D(2) dopamine receptor (Homo sapiens), sequence (P14416 whole entry, looked up): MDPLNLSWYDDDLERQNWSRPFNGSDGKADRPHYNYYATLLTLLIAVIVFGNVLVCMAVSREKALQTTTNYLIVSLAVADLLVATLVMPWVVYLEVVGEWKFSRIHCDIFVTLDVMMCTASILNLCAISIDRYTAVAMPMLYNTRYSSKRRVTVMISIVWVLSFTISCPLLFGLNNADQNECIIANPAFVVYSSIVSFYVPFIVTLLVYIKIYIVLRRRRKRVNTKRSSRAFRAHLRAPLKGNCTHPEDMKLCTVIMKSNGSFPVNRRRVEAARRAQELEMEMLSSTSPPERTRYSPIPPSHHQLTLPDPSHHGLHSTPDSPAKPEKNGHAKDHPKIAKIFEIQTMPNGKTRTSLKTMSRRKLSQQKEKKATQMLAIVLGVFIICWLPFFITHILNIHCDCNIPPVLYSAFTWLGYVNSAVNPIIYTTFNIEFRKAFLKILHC
5-hydroxytryptamine receptor 2A (Homo sapiens), sequence (P28223 whole entry, looked up): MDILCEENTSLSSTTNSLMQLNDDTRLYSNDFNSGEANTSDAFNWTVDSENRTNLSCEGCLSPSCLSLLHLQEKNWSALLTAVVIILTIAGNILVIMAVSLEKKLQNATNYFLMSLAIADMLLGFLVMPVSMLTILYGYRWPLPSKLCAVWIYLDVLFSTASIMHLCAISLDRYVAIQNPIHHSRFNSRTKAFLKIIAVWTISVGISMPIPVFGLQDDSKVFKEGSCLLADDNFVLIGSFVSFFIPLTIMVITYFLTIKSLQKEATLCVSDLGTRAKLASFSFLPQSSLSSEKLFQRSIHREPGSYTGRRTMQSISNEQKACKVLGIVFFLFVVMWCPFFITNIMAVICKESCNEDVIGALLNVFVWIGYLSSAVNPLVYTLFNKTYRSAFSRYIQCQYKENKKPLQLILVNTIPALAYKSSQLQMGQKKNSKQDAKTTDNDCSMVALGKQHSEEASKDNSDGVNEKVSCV
Gonadotropin-releasing hormone receptor (Homo sapiens), sequence (P30968 whole entry, looked up): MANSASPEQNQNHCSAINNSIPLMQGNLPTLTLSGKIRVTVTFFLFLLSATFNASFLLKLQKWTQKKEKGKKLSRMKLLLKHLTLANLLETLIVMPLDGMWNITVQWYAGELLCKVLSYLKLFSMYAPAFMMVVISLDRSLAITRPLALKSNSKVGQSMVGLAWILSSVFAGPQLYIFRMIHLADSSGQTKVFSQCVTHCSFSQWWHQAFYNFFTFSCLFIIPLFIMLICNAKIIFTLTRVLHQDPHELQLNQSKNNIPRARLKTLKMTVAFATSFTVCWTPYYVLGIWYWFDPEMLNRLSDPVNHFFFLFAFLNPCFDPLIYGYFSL
Beta-2 adrenergic receptor (Homo sapiens), sequence (P07550 whole entry, looked up): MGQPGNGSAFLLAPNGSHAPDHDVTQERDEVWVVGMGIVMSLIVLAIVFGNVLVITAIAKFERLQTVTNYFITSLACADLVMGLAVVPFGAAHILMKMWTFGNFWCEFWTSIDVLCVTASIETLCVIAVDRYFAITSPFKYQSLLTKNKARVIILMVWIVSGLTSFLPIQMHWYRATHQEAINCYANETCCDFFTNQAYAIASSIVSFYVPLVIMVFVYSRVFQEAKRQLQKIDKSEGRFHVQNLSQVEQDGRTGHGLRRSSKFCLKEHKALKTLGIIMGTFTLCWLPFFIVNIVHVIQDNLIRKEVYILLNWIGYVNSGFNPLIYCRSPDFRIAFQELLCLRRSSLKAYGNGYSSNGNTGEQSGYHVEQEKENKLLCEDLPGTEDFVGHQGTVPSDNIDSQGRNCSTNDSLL
KiSS-1 receptor (Homo sapiens), sequence (Q969F8 whole entry, looked up): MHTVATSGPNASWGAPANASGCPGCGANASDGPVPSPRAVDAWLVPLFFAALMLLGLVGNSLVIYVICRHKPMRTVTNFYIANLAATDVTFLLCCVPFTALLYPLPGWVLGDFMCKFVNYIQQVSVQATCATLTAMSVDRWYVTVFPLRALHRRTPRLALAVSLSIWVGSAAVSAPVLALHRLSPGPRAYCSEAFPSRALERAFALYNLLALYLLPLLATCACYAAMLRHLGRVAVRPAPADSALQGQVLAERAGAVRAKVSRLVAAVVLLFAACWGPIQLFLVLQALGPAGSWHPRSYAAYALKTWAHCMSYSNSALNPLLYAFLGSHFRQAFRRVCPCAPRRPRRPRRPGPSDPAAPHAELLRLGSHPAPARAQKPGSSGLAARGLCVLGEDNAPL
Muscarinic acetylcholine receptor M1 (Homo sapiens), sequence (P11229 whole entry, looked up): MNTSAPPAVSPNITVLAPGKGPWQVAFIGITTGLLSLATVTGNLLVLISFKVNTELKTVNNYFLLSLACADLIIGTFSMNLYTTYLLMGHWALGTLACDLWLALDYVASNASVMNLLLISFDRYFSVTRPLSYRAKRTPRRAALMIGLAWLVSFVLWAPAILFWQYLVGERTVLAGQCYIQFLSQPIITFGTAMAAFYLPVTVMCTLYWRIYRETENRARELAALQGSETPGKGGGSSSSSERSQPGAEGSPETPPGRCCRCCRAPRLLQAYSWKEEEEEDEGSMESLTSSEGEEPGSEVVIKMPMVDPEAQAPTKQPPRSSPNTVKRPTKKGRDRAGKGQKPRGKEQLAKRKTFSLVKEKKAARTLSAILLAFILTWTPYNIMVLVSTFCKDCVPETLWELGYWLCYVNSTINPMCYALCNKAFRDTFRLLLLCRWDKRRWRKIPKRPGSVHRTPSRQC

As to `[Na+]`, the Potency entry in assay [1], in [2], in assay [3], in assay [4], in assay [5] and in [6] was “inactive” throughout. The Potency result in [7], in [8], in assay [9], in [10], in assay [11] and in assay [12] was “inactive” each time. Also, the Potency result in assay [13], in assay [14], in [15], in [16], in assay [17] and in assay [18] was “inactive” in each case. Further, the Potency entry in assay [19] and in [20] was “inactive” in each case.
On to `O=C(CC(C(=O)OC1CCCCC1)S(=O)(=O)O)OC1CCCCC1` (stereo not given), for which the Potency entry in assay [1], in assay [2], in assay [3], in assay [4], in assay [5] and in assay [6] was “inactive” in each case. The Potency result in assay [7], in assay [8], in assay [9], in [10], in assay [11] and in assay [12] was “inactive” each time. In addition, the Potency result in [13], in assay [14], in assay [15], in assay [16], in [17] and in assay [18] was “inactive” each time. For the same compound, the Potency entry in assay [19] and in assay [20] was “inactive” in each case.
Turning to `C=C(C)C1CC=C(C)C(OC(C)=O)C1` (stereo not given), the Potency result in [1], in assay [2], in assay [3], in assay [4], in [5] and in assay [6] was “inactive” throughout. The Potency result in assay [7], in [8], in [9], in [10], in assay [11] and in assay [13] was “inactive” in each case. In addition, the Potency entry in assay [14], in [15], in assay [16], in assay [17], in assay [18] and in assay [19] was “inactive” throughout. Moreover, the Potency result in assay [20] is “inactive”. Also, in [12], the Potency entry was “inactive and 3.75 µM (active)”.
For the compound `C=CC[N+](C)(C)CC=C`, the Potency result in [1], in assay [2], in assay [3], in [4], in assay [5] and in [6] was “inactive” in each case. Moreover, the Potency result in [7], in assay [8], in assay [9], in [10], in assay [11] and in assay [12] was “inactive” throughout. Besides, the Potency entry in [13], in [14], in assay [15], in assay [16], in assay [17] and in assay [18] was “inactive” each time. Moreover, the Potency entry in assay [19] and in [20] was “inactive” each time.
Take `COc1ccccc1[N+](=O)[O-]`: the Potency entry in assay [1], in assay [2], in [3], in assay [4], in [5] and in assay [6] was “inactive” throughout. Also, the Potency entry in assay [7], in [8], in assay [9], in assay [10], in [11] and in assay [12] was “inactive” in each case. The Potency result in [13], in assay [14], in [15], in assay [16], in assay [17] and in assay [18] was “inactive” each time. Besides, the Potency result in assay [19] and in [20] was “inactive” throughout.
On to `C[Si](C)(C)O[Si](C)(C)C`, for which the Potency entry in assay [1], in [2], in assay [3], in assay [4], in [5] and in assay [6] was “inactive” each time. Moreover, the Potency entry in assay [7], in assay [8], in assay [9], in assay [10], in assay [11] and in [12] was “inactive” each time. The Potency result in assay [13], in assay [14], in [15], in [16], in assay [17] and in assay [18] was “inactive” each time. Besides, the Potency result in assay [19] and in [20] was “inactive” throughout.
With `NS(=O)(=O)O`, the Potency result in assay [1], in assay [2], in [3], in assay [4], in assay [5] and in assay [6] was “inactive” in each case. Further, the Potency entry in assay [7], in assay [8], in assay [9], in assay [10], in [11] and in [12] was “inactive” each time. The Potency result in assay [13], in [14], in assay [15], in assay [16], in [17] and in assay [18] was “inactive” each time. For the same compound, the Potency result in [19] and in assay [20] was “inactive” throughout.

For the origin of these results see PubChem BioAssay (Tox21).
